Measured values: PubChem BioAssay (EPA / NIEHS)
Inconclusive results are not listed. Calls of active or inactive are those of the source. How the source made its calls: active means hit-call score of the fitted dose curve at least 0.9, where 1 is the maximum; inconclusive means response in the unintended direction; inactive means score below 0.9.

Each compound was assayed against human Phosphatase and Tensin Homolog (PTEN), PTEN (gene 5728) (UniProt P60484) (assay: NVS_ENZ_hPTEN: NovaScreen (NVS) Enzymatic Assay for human Phosphatase and Tensin Homolog (PTEN) (AID 2283203)).
Chain of human Phosphatase and Tensin Homolog (PTEN), PTEN (gene 5728) (P60484 whole entry, looked up): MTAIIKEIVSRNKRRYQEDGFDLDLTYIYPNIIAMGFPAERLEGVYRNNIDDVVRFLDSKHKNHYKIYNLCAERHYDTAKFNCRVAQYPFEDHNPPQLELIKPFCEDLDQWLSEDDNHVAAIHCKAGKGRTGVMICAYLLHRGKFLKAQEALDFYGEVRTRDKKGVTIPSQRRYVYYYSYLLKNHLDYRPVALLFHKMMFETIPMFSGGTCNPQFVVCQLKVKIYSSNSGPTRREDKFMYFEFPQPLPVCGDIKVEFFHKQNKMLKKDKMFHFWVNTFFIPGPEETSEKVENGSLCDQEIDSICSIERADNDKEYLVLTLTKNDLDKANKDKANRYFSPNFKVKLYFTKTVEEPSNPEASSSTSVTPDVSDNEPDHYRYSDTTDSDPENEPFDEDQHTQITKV
Outline: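 Loss of fluorescent product signal after mobility-shift separation reports PTEN activity, recombinant human enzyme, 1 h after compound addition. Single 25 uM duplicate screen, then concentration-response on actives; DMSO baseline.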

SMILES	outcome	AC50
CCC(C)C(=O)OC (stereo not given)	inactive	–
Nc1ccc(F)c([N+](=O)[O-])c1	inactive	–
Fc1ccc(Br)cc1	inactive	–
COc1ccc(CCN2CCC(Nc3nc4ccccc4n3Cc3ccc(F)cc3)CC2)cc1	inactive	–
NC(=O)c1ccccc1Cl	inactive	–
C=CC(=O)OCC(Br)CBr (stereo not given)	inactive	–
N#Cc1ccc(CC(=NNC(=O)Nc2ccc(OC(F)(F)F)cc2)c2cccc(C(F)(F)F)c2)cc1	inactive	–
C=C1CC[C@H]2O[C@]2(C)CC[C@@H]2[C@@H]1CC2(C)C	inactive	–
CCN(CC)CC	–	3.58 µM (active)
CCc1cccc(CC)c1N(COC)C(=O)CS(=O)(=O)O	inactive	–
CC(c1cc(C(C)(C)C)cc(C(C)(C)C)c1O)c1cc(C(C)(C)C)cc(C(C)(C)C)c1O	–	5.29 µM (active)
O[Si](c1ccccc1)(c1ccccc1)c1ccccc1	–	10.6 µM (active)
COc1ccccc1C=O	inactive	–
O=S(=O)(O)c1ccc(N=Nc2c(O)ccc3cc(S(=O)(=O)O)ccc23)cc1	inactive	–
CO[Si](OC)(c1ccccc1)c1ccccc1	inactive	–
CN(C[C@@H](CC[N+]12CCC(C3CCCCC3)(CC1)CC2)c1ccc(Cl)c(Cl)c1)C(=O)c1cc(C(F)(F)F)cc(C(F)(F)F)c1	–	16.2 µM (active)
Oc1ccc2c(c1)CCC2	–	1.62 µM (active)
CCCCC/C=C/C=C/C=O	–	25 µM (active)
C#CC(O)CCC (stereo not given)	–	25 µM (active)
CCOC=C(C(=O)OCC)C(=O)OCC	inactive	–

SMILES	outcome	AC50
CC/C=C\C#N	inactive	–
CCC(=O)OCC=Cc1ccccc1	inactive	–
CC(C)c1ccccc1N	–	12.4 µM (active)
S=c1[nH][nH]c(=S)s1	–	2.47 µM (active)
O=C1OC2(c3ccc(O)cc3Oc3cc(O)ccc32)c2ccccc21	inactive	–
CCCCOCC	–	37 µM (active)
COc1cccc(OC)c1O	inactive	–
OCCC(O)CO (stereo not given)	–	14.7 µM (active)
CC(=O)OCC=C(C)CCC=C(C)CCC=C(C)C	inactive	–
CCCCCCCCCCCCCCCC	inactive	–
CCCC(C)C=O (stereo not given)	inactive	–
O=C1C=CC(=O)O1	inactive	–
CCCCCCCCCCc1ccccc1	inactive	–
CCCCCCCCc1ccc(Nc2ccc(CCCCCCCC)cc2)cc1	inactive	–
Cc1nc(C)nc(N2C[C@@H](C)N(c3ccnc([C@@H](C)O)n3)[C@@H](C)C2)n1	inactive	–
N#[N+]c1ccc2c(S(=O)(=O)[O-])cccc2c1O	inactive	–
CCCCCC1=CCCC1=O	–	16.3 µM (active)
CCOC(C=C(C)CCC=C(C)C)OCC	inactive	–
CN(C)C(=S)SC(=S)N(C)C	–	18.9 µM (active)
Cc1cccc2c1ccc1ccccc12	–	13.8 µM (active)
